Data on 37 compounds can be found in PubChem BioAssay (EPA / NIEHS).

Results filed as inconclusive are left out. Activity calls are given as the source filed them. Rule for the calls: active = hit-call score of the fitted dose curve at least 0.9, where 1 is the maximum; inconclusive = response in the unintended direction; inactive = score below 0.9.

Read-out in this assay: Cytochrome P450 2C9 (Homo sapiens) (UniProt P11712)
The assay is described as follows: CLD_CYP2C9_24hr: CellzDirect (CLD) Gene Expression Assay for xenobiotic metabolism (CYP2C9) at 24 hours (AID 2283688). As to the method:
CLD_24hr is a cell-based, multiplexed-readout assay that uses hepatocyte, a human liver primary cell, with measurements taken at 24 hours after chemical dosing in a 96-well plate.CLD_CYP2C9_24hr is one of 16 assay component(s) measured or calculated from the CLD_24hr assay. It is designed to make measurements of mRNA induction, a form of inducible reporter, as detected with chemiluminescence signals by Quantitative Nuclease Protection Assay (qNPA) technology.Data from the assay component CLD_CYP2C9_24hr was analyzed at the endpoint, CLD_CYP2C9_24hr, in the positive analysis fitting direction relative to DMSO as the negative control and baseline of activity. Using a type of inducible reporter, gain-of-signal activity can be used to understand changes in the reporter gene as they relate to the gene CYP2C9. Furthermore, this assay endpoint can be referred to as a primary readout. To generalize the intended target to other relatable targets, this assay endpoint is annotated to the cyp intended target family, where subfamily is xenobiotic metabolism.
Human hepatocyte cultures were treated daily for two consecutive days with fresh dosing solutions containing appropriate concentrations of the 320 ToxCast chemicals (chemical identities were blinded to CellzDirect and other ToxCast collaborators), vehicle control (0.2% DMSO), and positive control inducers as summarized in Table 1. Due to the large number of treatment groups and chemicals examined, the ToxCast chemicals were divided into two groups (spanning two independent cultures of hepatocytes from separate donor preparations (Hu778: ToxCast plates 1 and 2; Hu776: ToxCast plates 3 and 4). Each preparation of human hepatocyte cultures was treated with respective vehicle control, medium only control, set of six positive controls/reference chemicals for the five hepatic receptor pathways, and a subset of eight of the ToxCast chemicals (indoxacarb, pyrithiobac-sodium, norflurazon, cyhalofop-butyl, methomyl, thiram, acetochlor, and propiconazole). These replicate data, coupled with internal replicates designed within the blinded ToxCast chemical library, provided additional data to evaluate interindividual differences between hepatocyte preparations and their potential impact on chemical profiles.Cell morphology and integrity were evaluated using phase-contrast microscopy as an indicator of hepatocyte cell health (Tyson & Green, 1987). Cultures for each treatment group (i.e., media, vehicle [0.2% DMSO], positive control inducers [multiple concentrations], and the ToxCast chemicals [multiple concentrations]) were observed and cell morphology was assessed relative to vehicle control cultures at each harvest time point (0, 6, 24, or 48 h). […] Images were evaluated at the conclusion of the study to assess changes in cell integrity and account for the effects of chemical exposure on uncharacteristic changes in concentration-dependent gene expression profiles. The results from these determinations of apparent cytotoxicity were annotated (yes/no) alongside the corresponding qNPA data for reference.At the conclusion of each treatment period, hepatocyte cultures (96-well) were washed with 1 volume of HBSS, lysed by addition of 25 ul ArrayPlate lysis buffer (HTG, Tucson, AZ), and 70 ul/well of Denaturation Oil, denatured by incubation at 95C for 10 min, and frozen at approximately -70C until analysis by nuclease protection assay (qNPA) (Roberts et al., 2007). For qNPA analysis, cell lysates were thawed at 50C for approximately 30 min, qNPA probes were added, and samples were incubated at 95C for 10 min to begin the detection process by denaturing the target RNA, dissociating the duplexes and secondary structure hybridization. At the conclusion of the hybridization period, S1 nuclease reagent was added to each sample to digest all nonprotected nucleotides at 50C for 60-90 min. […]
Consider `CC[C@H](C)[C@H]1O[C@]2(C=C[C@@H]1C)C[C@@H]1C[C@@H](C/C=C(\C)[C@@H](O[C@H]3C[C@H](OC)[C@@H](O[C@H]4C[C@H](OC)[C@@H](NC)[C@H](C)O4)[C@H](C)O3)[C@@H](C)/C=C/C=C3\CO[C@@H]4[C@H](O)C(C)=C[C@@H](C(=O)O1)[C@]34O)O2`, for which the result was inactive.
`CCCOc1nn(C(=O)NS(=O)(=O)c2ccccc2C(=O)OC)c(=O)n1C`: the result was inactive.
In the case of `CCOC(=O)CC(SP(=O)(OC)OC)C(=O)OCC` (configuration not stated), the compound was called inactive.
Turning to `COc1cc(OC)nc(Sc2cccc(Cl)c2C(=O)O)n1`, the outcome was inactive.
To `CC(=NC#N)N(C)Cc1ccc(Cl)nc1` belongs “inactive”; to `C#CC(C)(C)NC(=O)c1cc(Cl)cc(Cl)c1`, “inactive”; to `CNC(=O)ON=C(SC)C(=O)N(C)C`, “inactive”.
With `CNC(=O)Oc1cccc2c1OC(C)(C)O2`, the call was inactive.
Take `CSC1=N[C@@](C)(c2ccccc2)C(=O)N1Nc1ccccc1`: the result was inactive.
Turning to `C=C(C)[C@H]1Cc2c(ccc3c2O[C@@H]2COc4cc(OC)c(OC)cc4[C@@H]2C3=O)O1`, the compound was classed as inactive.
Turning to `CCOP(=S)(OCC)Oc1ccc2c(C)c(Cl)c(=O)oc2c1`, the call was inactive.
With `C[N+]1(C)CCCCC1` the entry was “inactive”; with `Cc1ccn2nc(S(=O)(=O)Nc3c(F)cccc3F)nc2n1`, “inactive”.
In the case of `CCOP(=O)(SC(C)CC)N1CCSC1=O` (configuration not stated), the compound was called inactive.
In the case of `CCCCN(CC)c1c([N+](=O)[O-])cc(C(F)(F)F)cc1[N+](=O)[O-]`, the result was inactive.
With `CCCSP(=O)(OCC)Oc1ccc(Br)cc1Cl` (configuration not stated), the compound was called inactive.
In the case of `CCOP(=O)(OCC)Oc1cc(C)nc(C(C)C)n1`, the compound was called inactive.
For `CCC(CC)Nc1c([N+](=O)[O-])cc(C)c(C)c1[N+](=O)[O-]`, the result was inactive.
On to `CCOP(=S)(Oc1cnc(C(C)(C)C)nc1)OC(C)C` (configuration not stated), for which the compound was called inactive.
With `CC(COc1ccc(Oc2ccccc2)cc1)Oc1ccccn1` (configuration not stated) the entry was “inactive”; with `CSc1nc(NC(C)C)nc(NC(C)C)n1`, “inactive”.
`C#CCC1=C(C)C(OC(=O)C2C(C=C(C)C)C2(C)C)CC1=O` (configuration not stated): the call was inactive.
Take `CCc1cccc(C)c1N(C(=O)CCl)C(C)COC` (configuration not stated): the compound was called inactive.
In the case of `Nc1c(Cl)cc([N+](=O)[O-])cc1Cl`, the compound was called inactive.
With `CCOC(=O)COc1cc(-c2nn(C)c(OC(F)F)c2Cl)c(F)cc1Cl` the entry was “inactive”; with `CCOP(=S)(OCC)OC(Cl)C(Cl)(Cl)Cl` (configuration not stated), “inactive”.
To `CCCCSP(=O)(SCCCC)SCCCC` belongs “inactive”; to `CON=C(C(=O)OC)c1ccccc1CON=C(C)c1cccc(C(F)(F)F)c1`, “inactive”; to `CCC(=NOC/C=C/Cl)C1=C(O)CC(C2CCOCC2)CC1=O` (configuration not stated), “inactive”.
With `O=c1ccc(=O)[nH][nH]1` the entry was “inactive”.
As to `COc1ccc(C(=CC(=O)N2CCOCC2)c2ccc(Cl)cc2)cc1OC`, the result was inactive.
On to `Nc1nc(N)nc(NC2CC2)n1`, for which the call was inactive.
With `CCc1cccc(CC)c1N(COC)C(=O)CCl` the entry was “inactive”; with `CN(C)C(=O)Nc1cccc(C(F)(F)F)c1`, “inactive”; with `CCOP(=O)(NC(C)C)Oc1ccc(SC)c(C)c1` (configuration not stated), “inactive”.
As for `CC(C)=CC1C(C(=O)OCN2C(=O)C3=C(CCCC3)C2=O)C1(C)C` (configuration not stated), the call was inactive.
As to `CN1COCN(Cc2cnc(Cl)s2)C1=N[N+](=O)[O-]`, the result was inactive.
